Measured values: the supplement of paper PMC10849652
Of roughly 8,800 targets only a part is listed; those with a hit were picked by preference. About 0.5% of all pairs of compound and target were hits.

Each target was assayed with CNC(=O)C1=CC=CC=C1NC2=NC(=NC=C2Cl)NC3=C(C=C(C=C3)N4CCOCC4)OC (assay: log2 fold change, soluble protein after heating vs DMSO (PISA); higher = thermal stabilisation; K562 lysate, 10 uM; active = over 0.2 and 3.5 SD of the protein, either way, in both replicates (recomputed)).
How it was run: (§1)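 To prepare the extract, K562 pellets were dounce-homogenised in PBS pH 7.4 with 1 mM MgCl2, giving crude material at 1 mg/mL protein. This was treated with 10 μM compound for 30 min, then heated in aliquots for 3 min over 48°C-58°C before pooling and addition of NP-40 to 0.5% at 4°C. Centrifugation at 21,000xg for 90 min left soluble protein in the supernatant, which TMTpro 16plex LC-MS/MS quantified with equalised channel sums. Results are log-two fold changes in thermal stability compared with solvent controls, from duplicates.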

Chain of UniProt Q9Y4E6 (Q9Y4E6 whole entry, looked up): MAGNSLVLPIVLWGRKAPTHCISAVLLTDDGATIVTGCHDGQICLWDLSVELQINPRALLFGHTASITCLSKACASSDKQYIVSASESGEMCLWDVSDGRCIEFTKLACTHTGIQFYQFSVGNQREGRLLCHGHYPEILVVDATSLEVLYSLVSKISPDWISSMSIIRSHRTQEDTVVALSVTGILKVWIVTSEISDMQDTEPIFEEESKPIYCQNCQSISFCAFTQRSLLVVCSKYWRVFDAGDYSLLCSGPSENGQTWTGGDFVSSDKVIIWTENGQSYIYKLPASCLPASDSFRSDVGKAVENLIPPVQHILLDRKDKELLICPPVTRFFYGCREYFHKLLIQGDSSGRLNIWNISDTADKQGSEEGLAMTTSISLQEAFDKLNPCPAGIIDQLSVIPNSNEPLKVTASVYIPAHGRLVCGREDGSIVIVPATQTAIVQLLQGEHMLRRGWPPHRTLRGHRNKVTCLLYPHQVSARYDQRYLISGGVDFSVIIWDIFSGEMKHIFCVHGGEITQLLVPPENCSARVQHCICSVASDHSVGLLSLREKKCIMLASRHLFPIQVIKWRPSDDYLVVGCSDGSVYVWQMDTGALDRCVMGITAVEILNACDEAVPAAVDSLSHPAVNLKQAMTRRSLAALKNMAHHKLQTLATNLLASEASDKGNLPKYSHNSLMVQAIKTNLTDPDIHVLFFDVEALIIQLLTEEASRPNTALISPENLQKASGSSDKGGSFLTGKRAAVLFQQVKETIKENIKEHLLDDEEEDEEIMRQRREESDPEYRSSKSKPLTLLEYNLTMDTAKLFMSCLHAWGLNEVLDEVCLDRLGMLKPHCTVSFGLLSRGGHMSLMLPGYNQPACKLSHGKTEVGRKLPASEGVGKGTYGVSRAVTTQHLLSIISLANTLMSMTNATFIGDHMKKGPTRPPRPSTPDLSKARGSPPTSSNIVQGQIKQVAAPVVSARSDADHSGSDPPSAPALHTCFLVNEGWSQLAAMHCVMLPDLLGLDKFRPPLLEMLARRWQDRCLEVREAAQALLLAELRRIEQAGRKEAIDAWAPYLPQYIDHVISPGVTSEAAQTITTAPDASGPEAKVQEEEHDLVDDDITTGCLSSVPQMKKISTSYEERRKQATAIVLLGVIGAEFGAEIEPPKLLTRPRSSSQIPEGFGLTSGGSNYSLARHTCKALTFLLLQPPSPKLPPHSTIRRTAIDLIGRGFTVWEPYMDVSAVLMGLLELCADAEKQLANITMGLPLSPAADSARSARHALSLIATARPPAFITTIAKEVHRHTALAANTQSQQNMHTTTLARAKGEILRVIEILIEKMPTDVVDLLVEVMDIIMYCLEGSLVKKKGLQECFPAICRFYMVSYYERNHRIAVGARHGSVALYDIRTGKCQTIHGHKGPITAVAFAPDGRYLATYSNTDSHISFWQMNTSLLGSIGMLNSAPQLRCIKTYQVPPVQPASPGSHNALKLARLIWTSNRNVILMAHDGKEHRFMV
Chain of UniProt Q86WB0 (Q86WB0 whole entry, looked up): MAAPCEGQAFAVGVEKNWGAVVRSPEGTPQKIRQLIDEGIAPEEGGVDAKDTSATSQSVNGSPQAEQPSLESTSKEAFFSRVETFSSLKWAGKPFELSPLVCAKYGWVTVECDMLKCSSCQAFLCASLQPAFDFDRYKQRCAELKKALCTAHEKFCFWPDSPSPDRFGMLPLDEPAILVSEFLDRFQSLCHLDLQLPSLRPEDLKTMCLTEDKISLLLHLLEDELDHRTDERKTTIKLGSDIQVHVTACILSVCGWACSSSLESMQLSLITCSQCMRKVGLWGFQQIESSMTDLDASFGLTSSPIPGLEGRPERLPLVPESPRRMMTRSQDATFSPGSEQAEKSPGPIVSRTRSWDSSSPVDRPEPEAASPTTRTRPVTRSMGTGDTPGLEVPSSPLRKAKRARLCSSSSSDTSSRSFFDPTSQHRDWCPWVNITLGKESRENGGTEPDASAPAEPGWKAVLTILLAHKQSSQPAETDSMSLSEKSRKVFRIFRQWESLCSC
Chain of UniProt Q96S55 (Q96S55 whole entry, looked up): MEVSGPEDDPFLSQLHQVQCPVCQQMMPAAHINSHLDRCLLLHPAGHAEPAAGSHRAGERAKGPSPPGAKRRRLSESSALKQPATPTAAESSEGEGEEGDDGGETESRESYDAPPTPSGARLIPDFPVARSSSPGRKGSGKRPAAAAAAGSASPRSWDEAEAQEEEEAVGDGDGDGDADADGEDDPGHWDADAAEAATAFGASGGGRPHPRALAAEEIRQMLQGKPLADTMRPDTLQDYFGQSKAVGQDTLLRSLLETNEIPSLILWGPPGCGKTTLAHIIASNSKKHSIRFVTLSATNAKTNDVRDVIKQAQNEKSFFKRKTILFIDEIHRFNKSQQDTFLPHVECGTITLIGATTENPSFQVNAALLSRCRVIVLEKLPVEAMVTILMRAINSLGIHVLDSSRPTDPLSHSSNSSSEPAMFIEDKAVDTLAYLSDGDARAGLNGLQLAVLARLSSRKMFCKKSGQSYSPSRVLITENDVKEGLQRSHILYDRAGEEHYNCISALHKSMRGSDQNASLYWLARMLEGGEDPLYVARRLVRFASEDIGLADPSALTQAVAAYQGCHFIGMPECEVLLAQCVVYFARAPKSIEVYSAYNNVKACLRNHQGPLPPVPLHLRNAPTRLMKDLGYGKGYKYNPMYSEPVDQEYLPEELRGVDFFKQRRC
Chain of UniProt A4D1P6 (A4D1P6 whole entry, looked up): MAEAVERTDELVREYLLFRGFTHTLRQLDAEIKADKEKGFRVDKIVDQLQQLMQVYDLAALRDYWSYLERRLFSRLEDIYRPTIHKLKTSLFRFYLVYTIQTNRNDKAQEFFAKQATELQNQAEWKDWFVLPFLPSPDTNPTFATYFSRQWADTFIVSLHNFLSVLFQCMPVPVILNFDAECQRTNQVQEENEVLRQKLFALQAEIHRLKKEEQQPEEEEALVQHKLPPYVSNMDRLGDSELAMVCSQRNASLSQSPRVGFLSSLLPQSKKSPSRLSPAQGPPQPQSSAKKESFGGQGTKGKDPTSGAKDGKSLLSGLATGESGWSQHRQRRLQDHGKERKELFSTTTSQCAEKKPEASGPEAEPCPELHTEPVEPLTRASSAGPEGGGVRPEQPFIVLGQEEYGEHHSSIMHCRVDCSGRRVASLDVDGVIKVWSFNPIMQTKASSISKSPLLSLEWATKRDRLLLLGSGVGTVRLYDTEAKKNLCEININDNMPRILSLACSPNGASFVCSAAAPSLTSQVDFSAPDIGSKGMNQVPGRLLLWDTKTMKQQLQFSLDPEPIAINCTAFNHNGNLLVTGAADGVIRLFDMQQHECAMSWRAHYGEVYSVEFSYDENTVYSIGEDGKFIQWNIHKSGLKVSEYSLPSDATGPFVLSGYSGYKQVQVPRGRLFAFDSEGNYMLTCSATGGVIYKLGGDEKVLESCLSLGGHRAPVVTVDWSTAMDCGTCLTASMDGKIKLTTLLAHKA
Chain of UniProt Q9UBW7 (Q9UBW7 whole entry, looked up): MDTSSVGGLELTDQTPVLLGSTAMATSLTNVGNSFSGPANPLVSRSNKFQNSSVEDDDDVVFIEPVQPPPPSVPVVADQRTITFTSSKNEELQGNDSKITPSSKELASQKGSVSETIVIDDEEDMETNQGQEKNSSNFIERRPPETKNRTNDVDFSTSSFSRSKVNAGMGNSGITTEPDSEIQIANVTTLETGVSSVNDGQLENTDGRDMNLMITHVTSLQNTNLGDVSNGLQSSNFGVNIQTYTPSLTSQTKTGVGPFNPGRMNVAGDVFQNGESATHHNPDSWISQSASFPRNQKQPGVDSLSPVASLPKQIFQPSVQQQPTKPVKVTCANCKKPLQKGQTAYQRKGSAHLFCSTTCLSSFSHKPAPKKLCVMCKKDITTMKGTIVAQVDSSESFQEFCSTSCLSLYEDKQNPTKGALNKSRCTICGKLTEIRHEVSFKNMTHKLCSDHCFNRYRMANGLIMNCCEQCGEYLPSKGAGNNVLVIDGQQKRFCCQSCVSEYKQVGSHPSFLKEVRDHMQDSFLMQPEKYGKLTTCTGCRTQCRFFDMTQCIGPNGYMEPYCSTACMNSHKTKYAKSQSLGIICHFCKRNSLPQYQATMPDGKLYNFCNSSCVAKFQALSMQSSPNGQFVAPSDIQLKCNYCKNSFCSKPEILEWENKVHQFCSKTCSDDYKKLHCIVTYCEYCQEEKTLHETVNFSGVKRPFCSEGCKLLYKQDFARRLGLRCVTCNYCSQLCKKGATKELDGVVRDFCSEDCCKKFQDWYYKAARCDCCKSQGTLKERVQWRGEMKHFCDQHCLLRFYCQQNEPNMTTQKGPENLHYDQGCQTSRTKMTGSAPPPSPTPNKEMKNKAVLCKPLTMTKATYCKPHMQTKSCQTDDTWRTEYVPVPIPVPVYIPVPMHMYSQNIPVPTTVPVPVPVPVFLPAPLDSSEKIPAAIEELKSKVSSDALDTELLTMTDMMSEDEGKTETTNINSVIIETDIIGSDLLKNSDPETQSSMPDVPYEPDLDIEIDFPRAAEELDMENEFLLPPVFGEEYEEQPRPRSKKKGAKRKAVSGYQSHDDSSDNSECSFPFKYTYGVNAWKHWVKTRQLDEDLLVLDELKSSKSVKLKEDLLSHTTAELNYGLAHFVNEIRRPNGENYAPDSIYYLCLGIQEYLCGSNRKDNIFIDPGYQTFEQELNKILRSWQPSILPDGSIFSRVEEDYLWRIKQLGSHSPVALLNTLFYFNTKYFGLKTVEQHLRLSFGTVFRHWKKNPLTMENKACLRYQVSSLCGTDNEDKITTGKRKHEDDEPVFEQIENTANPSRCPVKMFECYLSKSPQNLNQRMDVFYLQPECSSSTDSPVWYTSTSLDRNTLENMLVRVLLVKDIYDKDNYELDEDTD
Chain of UniProt A8MPS7 (A8MPS7 whole entry, looked up): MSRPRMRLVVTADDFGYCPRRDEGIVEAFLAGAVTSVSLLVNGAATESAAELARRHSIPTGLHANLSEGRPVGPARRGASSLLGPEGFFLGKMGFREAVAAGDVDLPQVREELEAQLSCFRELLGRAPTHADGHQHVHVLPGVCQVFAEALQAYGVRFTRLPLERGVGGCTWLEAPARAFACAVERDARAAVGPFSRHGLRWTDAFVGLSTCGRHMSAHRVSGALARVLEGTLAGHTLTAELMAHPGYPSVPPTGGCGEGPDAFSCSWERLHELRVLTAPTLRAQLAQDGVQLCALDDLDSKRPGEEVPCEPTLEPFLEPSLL

Target	log2 fold change
UPF3B (UniProt Q9BZI7)	0.023 (inactive)
YWHAQ (UniProt P27348)	-0.006 (inactive)
ZNF609 (UniProt O15014)	0.02 (inactive)
WRB (UniProt O00258)	0.029 (inactive)
VPS72 (UniProt Q15906)	0.041 (inactive)
YTHDC2 (UniProt Q9H6S0)	0.038 (inactive)
WDR77 (UniProt Q9BQA1)	0.002 (inactive)
ZC3HC1 (UniProt Q86WB0)	0.018 (inactive)
ZNF217 (UniProt O75362)	0.009 (inactive)
USP10 isoform 2 (UniProt Q14694)	0.015 (inactive)
ZMYM4 (UniProt Q5VZL5)	-0.015 (inactive)
USP16 (UniProt Q9Y5T5)	-0.011 (inactive)
VPS54 (UniProt Q9P1Q0)	0.059 (inactive)
ZDHHC18 (UniProt Q9NUE0)	0.222 (inactive)
YRDC (UniProt Q86U90)	0.044 (inactive)
WRNIP1 (UniProt Q96S55)	0.01 (inactive)

Target	log2 fold change
ZMYM2 (UniProt Q9UBW7)	0.003 (inactive)
YDJC (UniProt A8MPS7)	0.014 (inactive)
ZFYVE19 (UniProt Q96K21)	-0.037 (inactive)
WDR7 (UniProt Q9Y4E6)	0 (inactive)
WDR91 (UniProt A4D1P6)	0.017 (inactive)
ZNHIT6 (UniProt Q9NWK9)	0.034 (inactive)
UTP18 (UniProt Q9Y5J1)	0.075 (inactive)
USE1 (UniProt Q9NZ43)	-0.002 (inactive)
XPO5 (UniProt Q9HAV4)	-0.014 (inactive)
ZC3H13 (UniProt Q5T200)	-0.073 (inactive)
VPS18 (UniProt Q9P253)	0.011 (inactive)
USP48 (UniProt Q86UV5)	0.123 (inactive)
UTP3 (UniProt Q9NQZ2)	-0.047 (inactive)
WAC (UniProt Q9BTA9)	0.068 (inactive)
VASP (UniProt P50552)	-0.017 (inactive)

The targets below were run with CNC(=O)c1ccc(Nc2ncc(C(F)(F)F)c(NCc3nccnc3N(C)S(C)(=O)=O)n2)cc1 [defactinib] in the same assay as above.
How it was run: as §1

Target	log2 fold change
UPF3B (UniProt Q9BZI7)	-0.015 (inactive)
YWHAQ (UniProt P27348)	0 (inactive)
ZNF609 (UniProt O15014)	-0.026 (inactive)
WRB (UniProt O00258)	-0.003 (inactive)
VPS72 (UniProt Q15906)	-0.078 (inactive)
YTHDC2 (UniProt Q9H6S0)	0.048 (inactive)
WDR77 (UniProt Q9BQA1)	-0.012 (inactive)
ZC3HC1 (UniProt Q86WB0)	-0.015 (inactive)
ZNF217 (UniProt O75362)	-0.045 (inactive)
USP10 isoform 2 (UniProt Q14694)	0.017 (inactive)
ZMYM4 (UniProt Q5VZL5)	0.096 (inactive)
USP16 (UniProt Q9Y5T5)	0.035 (inactive)
VPS54 (UniProt Q9P1Q0)	-0.07 (inactive)
ZDHHC18 (UniProt Q9NUE0)	0.029 (inactive)
YRDC (UniProt Q86U90)	-0.023 (inactive)
WRNIP1 (UniProt Q96S55)	0.01 (inactive)

Target	log2 fold change
ZMYM2 (UniProt Q9UBW7)	0.121 (inactive)
YDJC (UniProt A8MPS7)	-0.026 (inactive)
ZFYVE19 (UniProt Q96K21)	-0.002 (inactive)
WDR7 (UniProt Q9Y4E6)	-0.025 (inactive)
WDR91 (UniProt A4D1P6)	-0.003 (inactive)
ZNHIT6 (UniProt Q9NWK9)	-0.04 (inactive)
UTP18 (UniProt Q9Y5J1)	-0.086 (inactive)
USE1 (UniProt Q9NZ43)	0.064 (inactive)
XPO5 (UniProt Q9HAV4)	-0.002 (inactive)
ZC3H13 (UniProt Q5T200)	0.088 (inactive)
VPS18 (UniProt Q9P253)	-0.057 (inactive)
USP48 (UniProt Q86UV5)	0.024 (inactive)
UTP3 (UniProt Q9NQZ2)	0.151 (inactive)
WAC (UniProt Q9BTA9)	0.013 (inactive)
VASP (UniProt P50552)	0.013 (inactive)
